Results: PMC7862700, “An all-to-all approach to the identification of sequence-specific readers for epigenetic DNA modifications on cytosine”

Experiments:
Test in all cases: DAPPL (digital affinity profiling via proximity ligation, sequencing); 10 mM Tris-HCl pH 7.5, 50 mM NaCl, 1 mM DTT, 4% glycerol, room temperature, 30 min; GST-TFs on glutathione beads, 16-mer random dsDNA library, 0.1% formaldehyde crosslink after washing; high values mean tight binding
Details in all cases: protein: recombinant; tags: N-terminal GST; dsDNA, one strand shown
FLI1 = molecular target: T1, FLI1 (Homo sapiens, UniProt Q01543 1-452)
T1 sequence: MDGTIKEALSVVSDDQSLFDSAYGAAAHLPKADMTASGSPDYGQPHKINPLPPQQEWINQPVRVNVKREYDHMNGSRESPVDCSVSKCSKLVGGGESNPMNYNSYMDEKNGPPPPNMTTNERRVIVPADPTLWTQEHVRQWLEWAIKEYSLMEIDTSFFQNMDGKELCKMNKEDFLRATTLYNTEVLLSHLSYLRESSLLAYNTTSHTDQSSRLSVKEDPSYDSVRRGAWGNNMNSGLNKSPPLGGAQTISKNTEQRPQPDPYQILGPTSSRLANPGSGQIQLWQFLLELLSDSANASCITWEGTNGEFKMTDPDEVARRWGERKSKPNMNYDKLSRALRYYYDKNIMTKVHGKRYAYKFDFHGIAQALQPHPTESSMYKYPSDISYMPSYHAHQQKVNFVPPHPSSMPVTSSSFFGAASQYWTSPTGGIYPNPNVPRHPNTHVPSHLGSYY
How it was run: (§1)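 In yeast, human transcription factors were expressed with a GST fusion, then pulled down on glutathione beads and given DNA barcodes. Pooled with a tag-only sample, they were exposed to 200 nmole of a 16-mer random double-stranded DNA library (Tris/NaCl/DTT/glycerol buffer, room temperature, 30 min), washed, crosslinked with 0.1% formaldehyde, proximity-ligated using BsaI/T4 ligase for 1 h at 37 °C, PCR-amplified and read on an Illumina NextSeq500. Each hexamer's frequency of reads for a factor, divided by the matching frequency for the tag-only sample, gives the binding signal.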

ELK1 = molecular target: T2, ELK1 (Homo sapiens, UniProt P19419 1-428)
T2 sequence: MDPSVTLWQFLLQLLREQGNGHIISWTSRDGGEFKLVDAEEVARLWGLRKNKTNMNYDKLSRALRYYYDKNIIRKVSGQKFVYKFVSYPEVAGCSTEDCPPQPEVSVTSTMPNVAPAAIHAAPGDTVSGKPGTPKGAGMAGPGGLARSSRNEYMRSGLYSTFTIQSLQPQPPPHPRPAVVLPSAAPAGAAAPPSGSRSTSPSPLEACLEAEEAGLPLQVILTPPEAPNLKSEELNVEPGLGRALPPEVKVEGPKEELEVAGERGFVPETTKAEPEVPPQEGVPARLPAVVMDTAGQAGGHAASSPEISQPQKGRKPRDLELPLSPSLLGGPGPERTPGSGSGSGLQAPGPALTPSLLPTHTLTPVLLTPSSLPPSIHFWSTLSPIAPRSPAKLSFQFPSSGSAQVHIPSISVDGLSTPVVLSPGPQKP
How it was run: as §1

GABPA = molecular target: T3, GABPA (Homo sapiens, UniProt Q06546 1-454)
T3 sequence: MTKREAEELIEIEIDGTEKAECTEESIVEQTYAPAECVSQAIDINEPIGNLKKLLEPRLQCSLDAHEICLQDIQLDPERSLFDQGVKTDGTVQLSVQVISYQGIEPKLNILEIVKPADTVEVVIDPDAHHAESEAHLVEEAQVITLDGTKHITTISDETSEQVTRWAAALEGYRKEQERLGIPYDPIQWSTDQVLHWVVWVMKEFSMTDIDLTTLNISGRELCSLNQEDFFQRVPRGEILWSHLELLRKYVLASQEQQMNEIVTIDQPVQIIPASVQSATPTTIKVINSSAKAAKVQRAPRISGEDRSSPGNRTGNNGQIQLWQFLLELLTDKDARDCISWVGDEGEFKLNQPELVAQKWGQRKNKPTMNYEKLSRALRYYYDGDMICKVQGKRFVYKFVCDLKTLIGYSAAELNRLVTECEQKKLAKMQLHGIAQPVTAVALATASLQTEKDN
How it was run: as §1

ERG = molecular target: T4, ERG (Homo sapiens, UniProt P11308 1-479)
T4 sequence: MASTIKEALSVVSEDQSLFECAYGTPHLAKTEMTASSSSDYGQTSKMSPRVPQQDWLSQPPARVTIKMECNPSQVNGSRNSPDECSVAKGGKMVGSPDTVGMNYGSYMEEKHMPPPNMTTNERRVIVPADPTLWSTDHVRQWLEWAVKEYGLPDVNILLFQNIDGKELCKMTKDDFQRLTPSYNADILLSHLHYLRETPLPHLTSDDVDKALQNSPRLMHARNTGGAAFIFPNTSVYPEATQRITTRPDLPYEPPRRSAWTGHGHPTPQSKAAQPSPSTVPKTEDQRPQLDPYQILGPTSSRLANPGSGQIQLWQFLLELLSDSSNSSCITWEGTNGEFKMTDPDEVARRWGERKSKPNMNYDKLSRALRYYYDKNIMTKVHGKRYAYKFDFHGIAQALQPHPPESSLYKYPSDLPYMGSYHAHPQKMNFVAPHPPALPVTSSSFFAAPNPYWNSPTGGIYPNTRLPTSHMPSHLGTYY
How it was run: as §1

ELF1 = ELF1 (Homo sapiens, UniProt P32519 1-619)
ELF1, sequence (P32519 whole entry): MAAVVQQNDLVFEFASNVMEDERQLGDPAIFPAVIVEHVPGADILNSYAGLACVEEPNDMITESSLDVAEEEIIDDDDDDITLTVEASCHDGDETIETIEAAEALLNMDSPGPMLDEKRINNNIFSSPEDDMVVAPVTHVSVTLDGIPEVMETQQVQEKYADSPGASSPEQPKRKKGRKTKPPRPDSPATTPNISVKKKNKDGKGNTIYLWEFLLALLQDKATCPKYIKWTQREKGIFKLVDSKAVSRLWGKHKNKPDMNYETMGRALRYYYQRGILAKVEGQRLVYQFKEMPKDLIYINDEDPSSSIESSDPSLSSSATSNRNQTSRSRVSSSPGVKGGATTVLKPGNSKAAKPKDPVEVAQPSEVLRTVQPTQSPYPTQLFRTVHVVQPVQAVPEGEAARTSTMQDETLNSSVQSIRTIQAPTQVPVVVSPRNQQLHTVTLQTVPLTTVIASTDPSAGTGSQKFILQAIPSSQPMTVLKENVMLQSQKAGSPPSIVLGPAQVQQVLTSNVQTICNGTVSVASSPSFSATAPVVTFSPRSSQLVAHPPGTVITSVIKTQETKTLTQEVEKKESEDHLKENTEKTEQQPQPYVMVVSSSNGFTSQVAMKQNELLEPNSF
How it was run: as §1

EHF = molecular target: T5, EHF (Homo sapiens, UniProt Q9NZC4 1-300)
T5 sequence: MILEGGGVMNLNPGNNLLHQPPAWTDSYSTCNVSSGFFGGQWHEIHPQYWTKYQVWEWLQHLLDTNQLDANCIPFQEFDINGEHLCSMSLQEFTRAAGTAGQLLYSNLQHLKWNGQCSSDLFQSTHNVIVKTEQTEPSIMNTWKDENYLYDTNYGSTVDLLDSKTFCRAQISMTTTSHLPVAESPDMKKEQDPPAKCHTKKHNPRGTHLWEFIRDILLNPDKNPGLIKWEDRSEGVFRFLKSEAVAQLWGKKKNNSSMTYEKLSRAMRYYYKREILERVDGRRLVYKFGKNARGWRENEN
How it was run: as §1

SPI1 = SPI1 (Homo sapiens, UniProt P17947 1-270)
How it was run: as §1

SPIB = SPIB (Homo sapiens, UniProt Q01892 1-262)
SPIB, sequence (Q01892 whole entry): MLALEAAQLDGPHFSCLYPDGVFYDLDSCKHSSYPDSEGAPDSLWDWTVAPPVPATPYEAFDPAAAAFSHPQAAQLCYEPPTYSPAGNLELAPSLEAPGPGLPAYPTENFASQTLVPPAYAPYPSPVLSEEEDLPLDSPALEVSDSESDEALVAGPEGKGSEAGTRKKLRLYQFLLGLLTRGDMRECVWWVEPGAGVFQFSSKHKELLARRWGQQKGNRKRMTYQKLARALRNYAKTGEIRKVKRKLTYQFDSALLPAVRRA
How it was run: as §1

ELK3 = molecular target: T6, ELK3 (Homo sapiens, UniProt P41970 1-407)
T6 sequence: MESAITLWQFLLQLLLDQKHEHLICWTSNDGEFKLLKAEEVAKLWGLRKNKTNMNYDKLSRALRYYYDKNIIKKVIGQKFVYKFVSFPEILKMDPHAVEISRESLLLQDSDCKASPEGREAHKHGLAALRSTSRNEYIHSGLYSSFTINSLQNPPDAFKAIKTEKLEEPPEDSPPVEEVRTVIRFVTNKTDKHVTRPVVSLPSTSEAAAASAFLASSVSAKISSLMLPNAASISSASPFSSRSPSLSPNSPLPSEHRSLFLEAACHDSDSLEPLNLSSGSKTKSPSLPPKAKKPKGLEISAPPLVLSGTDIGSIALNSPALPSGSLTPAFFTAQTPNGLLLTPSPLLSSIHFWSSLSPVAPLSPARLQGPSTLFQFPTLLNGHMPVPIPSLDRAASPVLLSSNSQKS
How it was run: as §1

Sequence: TTTTCT
- binding signal (FLI1): 1.31 fold enrichment (6-mer frequency, TF over GST control)
- binding signal (ELK1): 1.29 fold enrichment (6-mer frequency, TF over GST control)
- binding signal (GABPA): 1.27 fold enrichment (6-mer frequency, TF over GST control)
- binding signal (ERG): 1.34 fold enrichment (6-mer frequency, TF over GST control)
- binding signal (ELF1): 1.29 fold enrichment (6-mer frequency, TF over GST control)
- binding signal (EHF): 1.46 fold enrichment (6-mer frequency, TF over GST control)
- binding signal (SPI1): 1.45 fold enrichment (6-mer frequency, TF over GST control)
- binding signal (SPIB): 1.18 fold enrichment (6-mer frequency, TF over GST control)
- binding signal (ELK3): 1.31 fold enrichment (6-mer frequency, TF over GST control)

Sequence: GCTATA
- binding signal (FLI1): 1.17 fold enrichment (6-mer frequency, TF over GST control)
- binding signal (ELK1): 1.11 fold enrichment (6-mer frequency, TF over GST control)
- binding signal (GABPA): 1.16 fold enrichment (6-mer frequency, TF over GST control)
- binding signal (ERG): 1.16 fold enrichment (6-mer frequency, TF over GST control)
- binding signal (ELF1): 1.19 fold enrichment (6-mer frequency, TF over GST control)
- binding signal (EHF): 1.16 fold enrichment (6-mer frequency, TF over GST control)
- binding signal (SPI1): 1.09 fold enrichment (6-mer frequency, TF over GST control)
- binding signal (SPIB): 1.25 fold enrichment (6-mer frequency, TF over GST control)
- binding signal (ELK3): 1.24 fold enrichment (6-mer frequency, TF over GST control)

Sequence: CCTATA
- binding signal (FLI1): 1.35 fold enrichment (6-mer frequency, TF over GST control)
- binding signal (ELK1): 1.29 fold enrichment (6-mer frequency, TF over GST control)
- binding signal (GABPA): 1.42 fold enrichment (6-mer frequency, TF over GST control)
- binding signal (ERG): 1.3 fold enrichment (6-mer frequency, TF over GST control)
- binding signal (ELF1): 1.39 fold enrichment (6-mer frequency, TF over GST control)
- binding signal (EHF): 1.28 fold enrichment (6-mer frequency, TF over GST control)
- binding signal (SPI1): 1.28 fold enrichment (6-mer frequency, TF over GST control)
- binding signal (SPIB): 1.34 fold enrichment (6-mer frequency, TF over GST control)
- binding signal (ELK3): 1.32 fold enrichment (6-mer frequency, TF over GST control)

Sequence: TAGTTT
- binding signal (FLI1): 1.23 fold enrichment (6-mer frequency, TF over GST control)
- binding signal (ELK1): 1.19 fold enrichment (6-mer frequency, TF over GST control)
- binding signal (GABPA): 1.25 fold enrichment (6-mer frequency, TF over GST control)
- binding signal (ERG): 1.14 fold enrichment (6-mer frequency, TF over GST control)
- binding signal (ELF1): 1.22 fold enrichment (6-mer frequency, TF over GST control)
- binding signal (EHF): 1.21 fold enrichment (6-mer frequency, TF over GST control)
- binding signal (SPI1): 1.12 fold enrichment (6-mer frequency, TF over GST control)
- binding signal (SPIB): 1.13 fold enrichment (6-mer frequency, TF over GST control)
- binding signal (ELK3): 1.23 fold enrichment (6-mer frequency, TF over GST control)

Sequence: TTCTAT
- binding signal (FLI1): 1.4 fold enrichment (6-mer frequency, TF over GST control)
- binding signal (ELK1): 1.49 fold enrichment (6-mer frequency, TF over GST control)
- binding signal (GABPA): 1.31 fold enrichment (6-mer frequency, TF over GST control)
- binding signal (ERG): 1.26 fold enrichment (6-mer frequency, TF over GST control)
- binding signal (ELF1): 1.46 fold enrichment (6-mer frequency, TF over GST control)
- binding signal (EHF): 1.42 fold enrichment (6-mer frequency, TF over GST control)
- binding signal (SPI1): 1.36 fold enrichment (6-mer frequency, TF over GST control)
- binding signal (SPIB): 1.41 fold enrichment (6-mer frequency, TF over GST control)
- binding signal (ELK3): 1.35 fold enrichment (6-mer frequency, TF over GST control)

Sequence: TAAAGT
- binding signal (FLI1): 1.22 fold enrichment (6-mer frequency, TF over GST control)
- binding signal (ELK1): 1.14 fold enrichment (6-mer frequency, TF over GST control)
- binding signal (GABPA): 1.24 fold enrichment (6-mer frequency, TF over GST control)
- binding signal (ERG): 1.17 fold enrichment (6-mer frequency, TF over GST control)
- binding signal (ELF1): 1.18 fold enrichment (6-mer frequency, TF over GST control)
- binding signal (EHF): 1.18 fold enrichment (6-mer frequency, TF over GST control)
- binding signal (SPI1): 1.21 fold enrichment (6-mer frequency, TF over GST control)
- binding signal (SPIB): 1.11 fold enrichment (6-mer frequency, TF over GST control)
- binding signal (ELK3): 1.38 fold enrichment (6-mer frequency, TF over GST control)

Sequence: TCCTTC
- binding signal (FLI1): 2.2 fold enrichment (6-mer frequency, TF over GST control)
- binding signal (ELK1): 2 fold enrichment (6-mer frequency, TF over GST control)
- binding signal (GABPA): 2.01 fold enrichment (6-mer frequency, TF over GST control)
- binding signal (ERG): 2.44 fold enrichment (6-mer frequency, TF over GST control)
- binding signal (ELF1): 2.05 fold enrichment (6-mer frequency, TF over GST control)
- binding signal (EHF): 2 fold enrichment (6-mer frequency, TF over GST control)
- binding signal (SPI1): 2.15 fold enrichment (6-mer frequency, TF over GST control)
- binding signal (SPIB): 2.16 fold enrichment (6-mer frequency, TF over GST control)
- binding signal (ELK3): 2.3 fold enrichment (6-mer frequency, TF over GST control)

Sequence: TAACGC
- binding signal (FLI1): 1.12 fold enrichment (6-mer frequency, TF over GST control)
- binding signal (ELK1): 1.2 fold enrichment (6-mer frequency, TF over GST control)
- binding signal (GABPA): 1.21 fold enrichment (6-mer frequency, TF over GST control)
- binding signal (ERG): 1.17 fold enrichment (6-mer frequency, TF over GST control)
- binding signal (ELF1): 1.27 fold enrichment (6-mer frequency, TF over GST control)
- binding signal (EHF): 1.16 fold enrichment (6-mer frequency, TF over GST control)
- binding signal (SPI1): 1.17 fold enrichment (6-mer frequency, TF over GST control)
- binding signal (SPIB): 1.13 fold enrichment (6-mer frequency, TF over GST control)
- binding signal (ELK3): 1.23 fold enrichment (6-mer frequency, TF over GST control)

Sequence: TTCAAT
- binding signal (FLI1): 1.33 fold enrichment (6-mer frequency, TF over GST control)
- binding signal (ELK1): 1.42 fold enrichment (6-mer frequency, TF over GST control)
- binding signal (GABPA): 1.42 fold enrichment (6-mer frequency, TF over GST control)
- binding signal (ERG): 1.41 fold enrichment (6-mer frequency, TF over GST control)
- binding signal (ELF1): 1.37 fold enrichment (6-mer frequency, TF over GST control)
- binding signal (EHF): 1.34 fold enrichment (6-mer frequency, TF over GST control)
- binding signal (SPI1): 1.38 fold enrichment (6-mer frequency, TF over GST control)
- binding signal (SPIB): 1.36 fold enrichment (6-mer frequency, TF over GST control)
- binding signal (ELK3): 1.26 fold enrichment (6-mer frequency, TF over GST control)
